# Test results reported in PubChem BioAssay (NCATS).
# Results filed as inconclusive are left out. A call without a number means that no potency is given here. Unmarked numbers belong to inactive results. The source made the active and inactive calls. Calls follow the shape of the dose curve; as a rule, active = well fitted cell-killing curve with a large enough effect; inconclusive = small, poorly fitted or top-dose-only effect, or effect the other way; inactive = no such curve, though single readings can be large or run the other way.
# Experiments:
# [1] = Viability qHTS for spleen associated tyrosine kinase inhibitor (SYKi) naive MV4-11 cells (AID 1963823); also: nearly all actives have a fitted effect of over 40% in size
# Procedure, shortened: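 Viability of MV4-11 AML cells lacking prior SYK inhibitor exposure is scored by CellTiter-Glo luminescence following 72 hr compound incubation at 37 C, 5% CO2, seeded at 500 cells per well.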
# [2] = Viability qHTS for spleen associated tyrosine kinase inhibitor (SYKi) drug resistant MV4-11 cells (AID 1963824); also: nearly all actives have a fitted effect of over 35% in size
# Procedure, shortened: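 SYK inhibitor-resistant MV4-11 AML cells, 500 per well, added to predispensed compounds and incubated 72 hr at 37 C, 5% CO2. Viability measured by CellTiter-Glo luminescence after 10 min at room temperature.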
# Potency is read from the fitted curve at half-maximal effect.
Structure (SMILES),Potency [1],Potency [2],viability (% of control) [1],"viability, % of control [2]"
CCC(C)C(=O)O[C@H]1[C@@H](O[C@H]2O[C@H](CO)[C@@H](O)[C@H](O)[C@H]2O)O[C@H](CO)[C@@H](O)[C@@H]1O (stereo not given in full),inactive,inactive,–,–
O=C(Nc1ccc2[nH]ncc2c1)C1CCC1,inactive,inactive,–,–
CC1CC(O)C2(OC1=O)OC1C(O)C3C4CCC5CC(OC6OC(CO)C(O)C(O)C6OC6OC(C)C(O)C(O)C6O)CCC5(C)C4CCC3(C)C1C2C (stereo not given),inactive,inactive,–,–
CC1(O)CCC2C(C(=O)O)=COC(OC3OC(CO)C(O)C(O)C3OC(=O)/C=C/c3ccc(O)cc3)C21 (stereo not given),inactive,inactive,–,–
CNc1nc(-c2ccc3c(N)n[nH]c3c2)cc(N2CC(C(=O)NC3CCCCC3)CCC2C)n1 (stereo not given),2310 nM (active),4610 nM (active),–,–
Cc1ccccc1CN1C2=NCCN2C(=O)C2=C1CCN(Cc1ccccc1)C2,16400 nM (active),9200 nM (active),–,–
O=C(/C=C/c1c(C(=O)O)[nH]c2cc(Cl)cc(Cl)c12)Nc1ccccc1,inactive,inactive,–,–
CC/C=C\CC1C(CC(=O)O)CCC1OC1OC(CO)C(O)C(O)C1O (stereo not given),inactive,inactive,–,–
OC1COC(OCC2OC(OCCc3ccccc3)C(O)C(O)C2O)C(O)C1O (stereo not given),inactive,inactive,–,–
O=C(O)CCc1cc2ccoc2cc1O[C@@H]1O[C@H](CO)[C@@H](O)[C@H](O)[C@H]1O,inactive,inactive,–,–
C=C(CO)C12OC1C1(C)C(=CC2=O)C(O)C(O)CC1C (stereo not given),inactive,inactive,–,–
O=C(/C=C/c1ccc(O)cc1)OC[C@]12O[C@H]1[C@@H](O)[C@@H]1C=CO[C@@H](O[C@@H]3O[C@H](CO)[C@@H](O)[C@H](O)[C@H]3O)[C@@H]12,inactive,inactive,–,–
c1ccc(CNCc2ccc(CN3CCCNCCNCCCNCC3)cc2)nc1,inactive,inactive,–,–
COc1c2c(c(C)c3c1C(=O)OC3)O[C@@]1(C)C[C@@H](O)[C@]34O[C@](OC)(CC[C@]3(C)[C@H]1C2)OC4(C)C,inactive,inactive,–,–
Cc1cn2c(n1)Cc1ccc(Cl)cc1C(c1ccc(N)cc1)=N2,14600 nM (active),18400 nM (active),–,–
CC(C)=CCC[C@](C)(O[C@@H]1O[C@H](CO)[C@@H](O)[C@H](O)[C@H]1O)[C@H]1CC[C@]2(C)[C@@H]1[C@H](O)CC1[C@@]3(C)CC[C@H](O)C(C)(C)C3[C@@H](O[C@@H]3O[C@H](CO)[C@@H](O)[C@H](O)[C@H]3O[C@@H]3OC[C@@H](O)[C@H](O)[C@H]3O)C[C@]12C (stereo not given in full),–,–,84.7% [at 9.25 µM],84.8% [at 9.25 µM]
CN(C)CCn1cc(S(=O)(=O)c2cccc(F)c2)c2cccnc21,inactive,inactive,–,–
FC(F)(F)Oc1ccc(-c2ccc3nnc(C(F)(F)F)n3c2)cc1,inactive,inactive,–,–
Cc1ccc(S(=O)(=O)c2ccc([N+](=O)[O-])o2)cc1,461 nM (active),411 nM (active),–,–
CCOC(=O)c1c(C)nn(-c2cccc([N+](=O)[O-])c2)c1C,inactive,inactive,–,–
COc1cc(C2c3cc4c(c(O)c3CC(CO)C2C(=O)O)OCO4)cc(OC)c1O (stereo not given),2520 nM (active),2000 nM (active),–,–
CCC(C)(O)C(O)C(=O)OCc1ccc(O[C@@H]2O[C@H](CO)[C@@H](O)[C@H](O)[C@H]2O)cc1 (stereo not given in full),inactive,inactive,–,–
CC1(C)CC2C(C1)C(C)(O)C13CC1(COC3=O)C2O (stereo not given),inactive,inactive,–,–
C=C1C(=O)O[C@@H]2/C=C(\CO)CC/C=C(/C=O)C[C@@H](O)[C@@H]12,3660 nM (active),2060 nM (active),–,–
O=C(CCCCc1ccc2ccccc2c1)C(F)(F)F,inactive,inactive,–,–
C[C@@H]1O[C@@H](O[C@H]2[C@H](OC(=O)[C@]34CCC(C)(C)C[C@H]3C3=CCC5[C@@]6(C)CC[C@H](O[C@@H]7O[C@H](CO[C@@H]8OC[C@H](O)[C@H](O)[C@H]8O[C@@H]8OC[C@@H](O)[C@H](O)[C@H]8O)[C@@H](O)[C@H](O)[C@H]7O)C(C)(C)C6CC[C@@]5(C)[C@]3(C)C[C@H]4O)O[C@H](CO)[C@@H](O)[C@@H]2O)[C@H](O[C@@H]2O[C@H](CO)[C@@H](O)[C@H](O)[C@H]2O)[C@H](O)[C@H]1O[C@@H]1OC[C@@H](O)[C@H](O[C@@H]2OC[C@@H](O)[C@H](O)[C@H]2O)[C@H]1O (stereo not given in full),–,–,93.4% [at 4.97 µM],88.9% [at 4.97 µM]
CC(C)(Cc1ccccc1)NCC(O)c1ccc(O)c(NS(C)(=O)=O)c1 (stereo not given),inactive,inactive,–,–
O=C(Nc1ccc(Cl)cc1F)c1ccccc1O,9200 nM (active),7310 nM (active),–,–

Structure (SMILES),Potency [1],Potency [2],viability (% of control) [1],"viability, % of control [2]"
CC1(C(=O)O)CCCC2(C)C3CCC4CC3(CCC12)CC4C(=O)O (stereo not given),inactive,inactive,–,–
CCOc1ccc(Cc2nc(-c3c(C)nc4ccccn34)cs2)cc1,36.6 nM (active),18.4 nM (active),–,–
CC1(C)CC[C@]2(C(=O)O)CC[C@]3(C)C(=CCC4[C@@]5(C)C[C@@H](O)[C@H](O)C(C)(C)C5CC[C@]43C)[C@@H]2[C@@H]1O (stereo not given in full),inactive,inactive,–,–
CN1C(=O)c2ccccc2-n2c(nc3ccccc3c2=O)[C@@]12O[C@H]2c1ccccc1,3600 nM (active),inactive,–,–
CC(C)=CCCC1(C)Oc2cc3c(c4c2C2C(O4)C(C)(O)CCC21)CN(C(CCC(=O)O)C(=O)O)C3=O (stereo not given),inactive,inactive,–,–
C[C@@H]1C[C@@H](O)[C@@]23CO[C@@H](O)[C@@H]2CCC[C@@H]3[C@@]12C[C@@H](c1ccoc1)OC2=O,inactive,inactive,–,–
CN1CCN(C(=O)c2ccc3cc(CCNc4ncnc5ccc(C#N)cc45)ccc3c2)CC1,920 nM (active),461 nM (active),–,–
COC(=O)C1(O)C(OC(C)=O)CCC2C3(CC(c4ccoc4)OC3=O)C(C)=CCC21C(=O)OC (stereo not given),inactive,inactive,–,–
CC(=O)O[C@H]1[C@H](O[C@H]2CC[C@]34C[C@]35CC[C@]3(C)[C@@H]([C@@]6(C)CC[C@@H](C(C)(C)O)O6)[C@@H](O)C[C@@]3(C)[C@@H]5C[C@H](O[C@@H]3O[C@H](CO)[C@@H](O)[C@H](O)[C@H]3O)[C@H]4C2(C)C)OC[C@@H](OC(C)=O)[C@@H]1O,inactive,inactive,–,–
Cc1cc(NC(=O)c2cccc(NC(=O)/C=C/CN(C)C)c2)ccc1Nc1nccc(-c2cccnc2)n1,2060 nM (active),2310 nM (active),–,–
CC(=O)/C=C/[C@H]1[C@](C)(O)[C@@H](O)[C@H](OC(C)=O)C2C(C)(C)CCC[C@@]21C (stereo not given in full),inactive,inactive,–,–
C[C@@H]1O[C@@H](OC[C@H]2O[C@@H](OC(CCCCc3ccc(O)cc3)CCc3ccc(O)cc3)[C@H](O)[C@@H](O)[C@@H]2O)[C@H](O)[C@H](O)[C@H]1O (stereo not given in full),inactive,inactive,–,–
N#CC1C(=O)N=C(c2cc(Cl)ccc2O)C=C1c1cc(OCc2ccccc2)cc(OCc2ccccc2)c1 (stereo not given),inactive,inactive,–,–
C[C@]1(OC(=O)/C=C\c2ccc(O)cc2)C[C@@H](O)[C@]2(O)C=CO[C@@H](O[C@@H]3O[C@H](CO)[C@@H](O)[C@H](O)[C@H]3O)C12 (stereo not given in full),inactive,inactive,–,–
C=C1C(O)CC2C(C(=O)O)=COC(OC3OC(CO)C(O)C(O)C3OC(=O)/C=C\c3ccc(O)cc3)C12 (stereo not given),inactive,inactive,–,–
C=C(C(=O)O)C1CC(O)C2(C)CCCC(C)(O)C2C1 (stereo not given),inactive,inactive,–,–
C/C1=C\CC[C@H](C)CCO[C@@H]2O[C@H](CO[C@@H]3OC[C@](O)(COC1=O)[C@H]3O)[C@@H](O)[C@H](O)[C@H]2O,inactive,inactive,–,–
C[C@@H]1O[C@@H](O[C@H]2[C@H](Oc3cc(O)c(C(=O)CCc4ccc(O)cc4)c(O)c3)O[C@H](CO)[C@@H](O)[C@@H]2O)[C@H](O)[C@H](O)[C@H]1O,inactive,inactive,–,–
Nc1nc(Cl)nc2c1ncn2C1OC(CO)C(O)C1F (stereo not given),116 nM (active),130 nM (active),–,–
CC1(CO)CC[C@]2(C(=O)O[C@@H]3O[C@H](CO)[C@@H](O)[C@H](O)[C@H]3O)CC[C@]3(C)C(=CCC4[C@@]5(C)C[C@H](O)[C@H](O[C@@H]6OC[C@@H](O)[C@H](O)[C@H]6O)[C@@](C)(CO)C5CC[C@]43C)C2C1 (stereo not given in full),–,–,88.9% [at 9.25 µM],101% [at 9.25 µM]
Cc1[nH]c2ccccc2c1C1=C(NCCc2ccc(F)cc2)C(=O)N(C)C1=O,16400 nM (active),11600 nM (active),–,–
C/C=C1\[C@H](O[C@@H]2O[C@H](CO)[C@@H](O)[C@H](O)[C@H]2O)OC=C(C(=O)OC)[C@H]1CC(=O)OC,inactive,inactive,–,–
COC(=O)c1ccc(OC)cc1O[C@@H]1O[C@H](CO[C@@H]2OC[C@@H](O)[C@H](O)[C@H]2O)[C@@H](O)[C@H](O)[C@H]1O,inactive,inactive,–,–
CC1(C)CCC2(C(=O)OC3OC(CO)C(O)C(O)C3O)CCC3(C)C(=CCC4C5(C)CCC(OC6OC(C(=O)O)C(OC7OC(CO)C(O)C(O)C7O)C(OC7OC(CO)C(O)C(O)C7O)C6O)C(C)(C)C5CCC43C)C2C1 (stereo not given),–,–,77.9% [at 9.25 µM],109% [at 9.25 µM]
C[C@@H]1CC[C@]2(C(=O)O)CC[C@]3(C)C(=CCC4[C@]5(C)C(CC[C@]43C)C(C)(C)[C@@H](O)[C@H](O)[C@@H]5O)C2[C@]1(C)O (stereo not given in full),inactive,inactive,–,–
C=C1C(=O)O[C@H]2[C@H]1[C@@H](OC(=O)/C(C)=C\C)C[C@]1(C)O[C@@H]1[C@H]1O[C@H]1C(=C)[C@H]2O,8050 nM (active),3600 nM (active),–,–
O=C(O)Cc1nn(Cc2nc3cc(C(F)(F)F)ccc3s2)c(=O)c2nccnc12,inactive,inactive,–,–
